Bioassay records (PubChem)
Most compounds without a hit are left out; they make up all but 13% or so of the library.
Pf growth 96h – P. falciparum growth inhibition at 96 hour, primary screen for plastid delayed-death inhibitors | P. falciparum luciferase reporter growth, 96 h | 6.9% of 320,000 active | AID 504834 | Potency, µM (highest dose often 28.7 µM), without a hit: at the highest dose activity change, negative = inhibition, hits mostly inhibitors; also: potency is read from the fitted curve at half-maximal effect
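Erythrocytes infected with luciferase-expressing P. falciparum were dispensed at 2% hematocrit and 0.05% parasitemia (final), then incubated with compounds 96 hours at 37 C in 5% CO2. Luminescence after detection reagent addition reported growth.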
HCV inh – blocks hepatitis C virus | Huh7.5.1 HCVcc-Cre infection, luciferase reporter, 44 h | Potency, µM (top dose mostly 41.8 µM), without a hit: at the top dose activity change, negative = inhibition, most hits filed as inhibitors | 3.4% of 340,000 active | AID 651820; also: potency is read from the fitted curve at half-maximal effect
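Infectious HCV cell culture screen: compound-treated cells (1,000/well, pre-plated 4 h) are infected with HCVcc-Cre at roughly 0.5 moi and grown 44 h. Infection is quantified by luciferase signal after 15 min substrate incubation at room temperature.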
HCMV inh – human cytomegalovirus inhibition. 4.5% of 410,000 active. activity change, negative = inhibition, % at 57.5 µM. HFF cells, HCMV-luciferase reporter, 72 h; active compounds read low; in the data active = activity change below about -60%; inconclusive = no clear call, values can overlap the other calls; inactive = above about -39%
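Steps: HFFs plated, 16 h 37C; compounds added; HCMV-luciferase added to MOI 1 PFU/cell; 72 h 37C; OneGlo reagent, 5 min room temperature; luminescence read, normalized to controls.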
Pf growth 48h – inhibits P. falciparum growth in the first generation, 48 h; P. falciparum luciferase growth in erythrocytes, 48 h; Potency, µM (highest dose often 28.7 µM), for inactives: at the highest dose activity change, negative = inhibition, actives largely listed as inhibitors; 5.9% of 310,000 active; also: potency is read from the fitted curve at half-maximal effect
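A one-generation exposure of luciferase-tagged malaria parasites in RPMI 1640/Albumax erythrocyte culture, 37 C and 5% CO2. Inhibition is inferred from decreased luminescence after adding detection reagent.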
The depositor's hits bear a star; i = inactive; ? = inconclusive; . = no result given; [ ] = another dose, or the depositor's remark. Unless noted, calls follow the shape of the dose curve; as a rule, active = well fitted inhibition curve with a large enough effect; inconclusive = small, poorly fitted or top-dose-only effect, or another doubt; inactive = no such curve, though single readings can be large or run the other way. % is scaled to controls: 0 for no effect and ±100 for the full control effect.

SMILES	Pf growth 96h	HCV inh	HCMV inh	Pf growth 48h
CCC(CC)NC(=O)CON=C1c2ccccc2-c2ccccc21	13µM*	-13%	?	13µM*
O=C(Nc1ccccc1)c1cc(S(=O)(=O)NCc2ccncc2)ccc1Cl	12µM*	?	?	-6%
CCC(C)NC(=O)CCC(=O)OC1O[C@H]2OC3(C)CC[C@H]4[C@H](C)CCC(C1C)C24OO3 (some centres not stated)	-41%	?	-76*	-72%
CC(=O)N1CCOc2cc(S(=O)(=O)NCc3ccccc3Cl)c(Cl)cc21	-1%	.	-4	0%
CCN(CC)CCOC(=O)c1cc(Cl)c(N)cc1OC	68%	4.5µM*	-21	33%
COC(=O)C1=C(C)NC(C)=C(C(=O)OCC2CCCO2)C1c1ccc(Cl)c([N+](=O)[O-])c1 (configuration not stated)	?	.	11	?
Cc1ccccc1COC(=O)c1nn(-c2ccccc2)nc1N	?	-3%	?	-2%
CCc1cccc(NC(=O)c2nnn(Cc3ccc(SC)cc3)c2N)c1	.	.	22	.
CCN(CC)c1ccc(/C=N/NC(=S)NCc2ccccc2)c(O)c1	?	-28%	-63*	0%
Cc1c(Cl)cccc1NC(=S)NC(=O)c1cncc(Br)c1	.	6%	-65*	.
COc1ccc(CCNC(=O)C(=O)NCC(c2ccc3c(c2)OCO3)N2CCOCC2)cc1OC (configuration not stated)	.	.	31	.
O=C(Nc1ccc(Cl)cc1)c1ccc(S(=O)(=O)N2CCOCC2)cc1	?	-9%	-40	-19%
Cc1ccc(-n2ncc3c(N4CCN(c5ccccc5)CC4)ncnc32)cc1C	.	.	-12	.
COc1ccccc1N(C)S(=O)(=O)c1ccc(C(=O)NCC2CCCCC2)cc1	?	?	-10	13µM*
CCOC(=O)C(CC)N1CCN(Cc2ccc(F)cc2)C(=O)C1=O (configuration not stated)	.	.	5	.
CN(c1cccc(NC(=O)CN(c2cccc(Cl)c2)S(=O)(=O)c2ccccc2)c1)S(C)(=O)=O	?	11µM*	?	?
COc1ccc(C2=NN(C(=O)CSc3ncccn3)C(c3ccc(C)cc3)C2)cc1 (configuration not stated)	?	-8%	?	?
COc1cc(C=NO)nc(-c2ccccn2)c1	.	?	-100*	.
CC(=O)Nc1ccc(NC(=O)CCc2nc3cccnc3n2Cc2cccs2)cc1	.	.	-7	.
CC1(C)CC(=O)C2=C(C1)NC1=C(C(=O)c3ccccc31)C2c1ccccc1 (configuration not stated)	?	?	?	13µM*
CCCC(=O)Nc1cc(C)c(O)c(-c2nc3ncccc3o2)c1	.	.	-7	.
Cc1cccc(CSc2nc3c(cc2C#N)CN(C)CC3)c1	7.4µM*	14µM*	33	10µM*
Cc1cccc(NC(=O)N2CCCC2C(=O)NCc2ccccc2)c1 (configuration not stated)	9.3µM*	3%	-15	-9%
N#C/C(=C\C=C\c1ccccc1[N+](=O)[O-])C(=O)NCc1ccccc1	1.9µM*	32µM*	-98*	3.7µM*
CC(=O)/C(=C/Nc1ccc(Oc2ccccc2)cc1)c1ccccc1	?	5%	-77*	0%
SMILES	Pf growth 96h	HCV inh	HCMV inh	Pf growth 48h
CC(N)c1csc(NC(=O)Nc2cccc(C(F)(F)F)c2)n1 (configuration not stated)	.	.	-68*	.
O=c1cc(-c2ccc(F)cc2)nc(SCc2nc(-c3cccc(C(F)(F)F)c3)no2)[nH]1	.	.	0	.
Cc1cc(NC(=O)CCl)nn1C	10µM*	?	?	?
COc1ccccc1-c1nnc(NC(=O)c2ccc(S(=O)(=O)N3CCCC3)cc2)o1	?	?	-24	?
COc1cc(/C=N/NC(=O)c2ccc(O)cc2)ccc1Oc1ccc([N+](=O)[O-])cn1	?	?	-62*	?
Cc1nc2c(c(C)nn2C(C)(C)C)c(C)c1CCC(=O)Nc1ccc(Br)cc1Br	.	.	7	.
Cc1cccc(C)c1NC(=O)C1(C)CN(S(C)(=O)=O)CC(=O)N1C1CC1 (configuration not stated)	.	.	3	.
O=C(NC1CCCCCC1)c1ccc([N+](=O)[O-])s1	9.3µM*	?	?	?
C=CCOC(=O)C1=C[C@@H](c2ccc(C(F)(F)F)cc2)[C@H](CCCO)[C@@H](OCC)O1	2.1µM*	-35%	29	1.2µM*
O=c1oc2cc(O)ccc2cc1-c1nc2c(s1)CCc1ccccc1-2	9.3µM*	?	19	-8%
CCOc1cc(/C=N/NC(N)=O)cc(Br)c1OCc1ccccc1	41%	?	-38	3%
O=C1C=CC(=O)N1CCNc1ncc(C(F)(F)F)cc1Cl	0%	?	-96*	6%
Cc1cc(C)c(Cn2c(C)c(CNCc3ccccc3C)c(C(=O)O)c2C)c(C)c1	.	.	26	.
CCc1ccc(Nc2nnc(SC(C)C(=O)NC3CC3)s2)cc1 (configuration not stated)	.	-3%	-18	.
Cc1ccc(NC(=O)c2ccc(Cl)cc2Cl)c(C(=O)c2ccccc2)c1	.	.	-22	.
CCCCOc1ccc(C(=O)N2CCCC2)cc1	.	1%	110	106%
CCN(CC)CCNC(=O)c1cc(Cl)c(N)cc1OC	-10%	-9%[8.37 µM]	-39	3%
O=C(CN1CCSC1=NCc1ccccc1)c1ccc(Cl)c(Cl)c1	9.3µM*	?	?	?
O=C(NCc1ccc(Cl)c(Cl)c1)O[C@H]1CC[C@@]23CCCN2C(=O)CCC[C@H]3[C@H]1Cc1ccccc1	.	.	-5	.
CCOc1ccc(N(C(C)C(=O)NCCSc2ccc(Cl)cc2)S(C)(=O)=O)cc1 (configuration not stated)	.	.	-11	.
CCOC(=O)c1ccc(Nc2c(-c3ccc(N(C)C)cc3)nc3nc[nH]n23)cc1	.	.	74	.
O=C(Nc1ccc(Nc2ccncc2)cc1)c1ccc([N+](=O)[O-])cc1	1.7µM*	11µM*	-90*	2.6µM*
CC(=O)Nc1cc(C(=O)NCc2ccc(F)cc2)ccc1Sc1ccc(C)cc1	.	.	-29	.
Cc1ccc2[nH]c(C(=O)Nc3ccccc3)cc2c1	.	.	59	.
CCOC(=O)Cc1csc(NC(=O)CSc2nnc(C3CC3)n2C)n1	13µM*	10%	-20	2%
O=c1cc(O)c2sc(Nc3ccc(F)cc3)nc2[nH]1	113%	34%	-92*	?
COc1cc(OC)cc(C(=O)Oc2c(CN3CCOCC3)cc(Cl)c3cccnc23)c1	0.93µM*	-27%	?	1.5µM*
CC(C)(C)c1ccc(-n2ncc3c2CCCC3NC(=O)c2cnccn2)cc1 (configuration not stated)	?	4.5µM*	-63*	?
CCCNC(=S)N1CCN(c2nc(-c3ccc(C)cc3)cs2)CC1	?	13µM*	?	-4%
